About 83,000 compounds went through this panel and 20% of them were active in at least one assay; those are over-represented in the sample as a whole.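 Step 1: grow cells in 96-well plates. Step 2: add test compound at a single concentration. Step 3: incubate 48 h. Step 4: record percent growth.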 Values without a mark were called inactive. The source made the active and inactive calls. Rule for the calls: active = growth percent below 10; inactive = the rest.

Among the test systems are SK-MEL-2 melanoma; EKVX NSCLC; SN12C renal; UO-31 renal; TK-10 renal; ACHN renal; CAKI-1 renal; A498 renal; CCRF-CEM leukemia; MOLT-4 leukemia; SR leukemia; OVCAR-8 ovarian; OVCAR-5 ovarian; OVCAR-4 ovarian; SK-OV-3 ovarian; IGROV1 ovarian; OVCAR-3 ovarian; HS 578T breast; NCI/ADR-RES ovarian; RPMI-8226 leukemia.
Assay in all cases: NCI-60 one-dose screen, 48 h (100 = growth as untreated, 0 = no growth, -100 = all killed)
What all share (details): 10 µM unless noted

For the compound `Cc1cnc(NC(=O)C(Cc2ccccc2)NC(=O)c2ccccc2)s1` (stereo not drawn), the growth in the assay with SK-MEL-2 melanoma is 43.2%; in the assay with EKVX NSCLC it was 78.5%; with SN12C renal it was 76.1%; with UO-31 renal, 26.7%; with TK-10 renal, 79.2%; with ACHN renal it was 68%. For the same compound, the growth with CAKI-1 renal is 92.4%; with A498 renal, 92.6%; with CCRF-CEM leukemia, 81.3%; in the assay with MOLT-4 leukemia, 40.8%; with SR leukemia it was 41%; in the assay with OVCAR-8 ovarian, 92.6%. The growth in the assay with OVCAR-5 ovarian was 106%; in the assay with OVCAR-4 ovarian, 59.4%; in the assay with SK-OV-3 ovarian, 108%; with IGROV1 ovarian it was -19.6% (active); in the assay on OVCAR-3 ovarian, 83.8%; in the assay on HS 578T breast, 85.8%. Besides, the growth in the assay on NCI/ADR-RES ovarian is 65.6%.
As to `CCC(c1ccc(OC)cc1)C(CC)c1ccc(OCC[N+](C)(C)C)cc1` (stereo not drawn), the growth in the assay with SK-MEL-2 melanoma was 94%; with EKVX NSCLC, 81.1%; in the assay with SN12C renal, 34.1%; in the assay with UO-31 renal, 82.2%; with TK-10 renal, 76.4%; in the assay on ACHN renal, 91%. Moreover, the growth was 99.2% in the assay with CAKI-1 renal; 93.2% with A498 renal; 58.8% with CCRF-CEM leukemia; 51.8% with MOLT-4 leukemia; 53.9% with SR leukemia; 51.4% in the assay on OVCAR-8 ovarian. Also, the growth is 91% in the assay on OVCAR-5 ovarian; 63.4% with OVCAR-4 ovarian; 87.7% in the assay with SK-OV-3 ovarian; 34.6% in the assay on OVCAR-3 ovarian; 63.6% with HS 578T breast; 100% with NCI/ADR-RES ovarian.
For the compound `COc1ccc(/C=C(\C#N)c2ccc([N+](=O)[O-])cc2)c2ccccc12`, the growth in the assay on SK-MEL-2 melanoma is 59.8%; with EKVX NSCLC, 52.9%; in the assay on SN12C renal, 41.4%; with UO-31 renal it was 66.5%; with TK-10 renal, 88.1%; in the assay on ACHN renal, 37.9%. Further, the growth in the assay with CAKI-1 renal was 64.3%; in the assay on A498 renal, 60%; with CCRF-CEM leukemia, 83%; in the assay with MOLT-4 leukemia, 88.3%; in the assay with SR leukemia, 31%; in the assay on RPMI-8226 leukemia, 82.8%. Besides, the growth in the assay with OVCAR-8 ovarian is 15.8%; in the assay with OVCAR-5 ovarian, 92.8%; in the assay on OVCAR-3 ovarian it was 62.6%; with HS 578T breast, 26.2%; in the assay with NCI/ADR-RES ovarian, 50%.
For `C=C1C(=O)O[C@H]2[C@H]1CC/C(COC(=O)NCc1cc(OC)cc(OC)c1)=C\CC[C@@]1(C)O[C@@H]21`, the growth is 23.2% in the assay with SK-MEL-2 melanoma; 40.5% with EKVX NSCLC; 7.86% (active) in the assay with SN12C renal; -58.4% (active) with UO-31 renal; -1.01% (active) in the assay on TK-10 renal; 5.79% (active) in the assay on ACHN renal. In addition, the growth is -15.1% (active) with CAKI-1 renal; 68% in the assay on A498 renal; 2.4% (active) in the assay on CCRF-CEM leukemia; -3.45% (active) in the assay with MOLT-4 leukemia; 3.61% (active) in the assay on SR leukemia; 5.14% (active) in the assay with RPMI-8226 leukemia. The growth in the assay on OVCAR-8 ovarian is -9.79% (active); with OVCAR-5 ovarian, 18.1%; with OVCAR-4 ovarian, 9.29% (active); in the assay with OVCAR-3 ovarian, -76.8% (active); in the assay on HS 578T breast, 37.1%; in the assay on NCI/ADR-RES ovarian, 63.4%.
As to `CCOC(=O)CC/C(C)=N\Nc1ccc([N+](=O)[O-])cc1`, the growth with SK-MEL-2 melanoma was 58.8%; with EKVX NSCLC it was 51.9%; with SN12C renal, 77.6%; with UO-31 renal, 30.3%; in the assay on TK-10 renal, 58.2%; with ACHN renal, 36.8%. The growth is 40.6% in the assay with CAKI-1 renal; 85.1% with A498 renal; 41.7% in the assay on CCRF-CEM leukemia; 35.4% in the assay with MOLT-4 leukemia; 39% in the assay on SR leukemia; 59.8% in the assay with RPMI-8226 leukemia. Besides, the growth in the assay on OVCAR-8 ovarian is 56.9%; with OVCAR-5 ovarian, 84.3%; with OVCAR-4 ovarian, 77.2%; in the assay on IGROV1 ovarian, 71%; in the assay on OVCAR-3 ovarian, 86.1%; in the assay on HS 578T breast, 88.6%. Besides, in the assay on NCI/ADR-RES ovarian, the growth was 80.3%.
In the case of `CC1CCN(C(=O)CSc2nc3sc4c(c3c(=O)[nH]2)CCCC4)CC1`, the growth with SK-MEL-2 melanoma is 80.2%; in the assay on EKVX NSCLC, 98.9%; in the assay on SN12C renal, 102%; with UO-31 renal, 82.6%; in the assay with TK-10 renal, 163%; in the assay with ACHN renal, 101%. For the same compound, the growth was 96.4% with CAKI-1 renal; 95.8% in the assay on A498 renal; 74.4% in the assay on CCRF-CEM leukemia; 98.5% in the assay with MOLT-4 leukemia; 85.5% with SR leukemia; 82.4% in the assay on RPMI-8226 leukemia. Further, the growth was 102% with OVCAR-8 ovarian; 103% in the assay on SK-OV-3 ovarian; 87.7% in the assay with IGROV1 ovarian; 116% in the assay with OVCAR-3 ovarian; 113% in the assay with HS 578T breast; 109% in the assay on NCI/ADR-RES ovarian.
For `CCCCCCCCCCC/C=C\C[C@H](O)C/C=C1/C(=O)C=C[C@@H]1C/C=C\CCCC(=O)OC`, the growth was -24.4% (active) in the assay with SK-MEL-2 melanoma; 1.38% (active) in the assay with EKVX NSCLC; -24.7% (active) in the assay with SN12C renal; -63% (active) in the assay with UO-31 renal; 0.114% (active) in the assay with TK-10 renal; -20.1% (active) in the assay on ACHN renal. In addition, the growth in the assay on CAKI-1 renal is 13.8%; in the assay with A498 renal it was 99.7%; in the assay on CCRF-CEM leukemia, 12.2%; in the assay on MOLT-4 leukemia, -0.235% (active); with SR leukemia it was 6.46% (active); in the assay with RPMI-8226 leukemia it was -10.2% (active). Besides, the growth was 7.18% (active) in the assay on OVCAR-8 ovarian; 21.9% in the assay with OVCAR-5 ovarian; -1.25% (active) in the assay with OVCAR-4 ovarian; -15.9% (active) in the assay on IGROV1 ovarian; -46.2% (active) in the assay with OVCAR-3 ovarian; 18% in the assay on HS 578T breast. Further, the growth in the assay with NCI/ADR-RES ovarian is 9.04% (active).
For `CC/C=C\C[C@H](O)C/C=C1/C(=O)C(Cl)=C[C@@H]1C/C=C\CCCC(=O)OC`, the growth with SK-MEL-2 melanoma was -21% (active); with EKVX NSCLC, -63.2% (active); in the assay on SN12C renal, -51.7% (active); in the assay with UO-31 renal, -94.5% (active); with TK-10 renal, -34.2% (active); with ACHN renal, -43.6% (active). The growth is 13.2% with CAKI-1 renal; 1.86% (active) in the assay with A498 renal; -3.78% (active) in the assay with CCRF-CEM leukemia; -6.11% (active) in the assay on MOLT-4 leukemia; 1.41% (active) with SR leukemia; -12.2% (active) with RPMI-8226 leukemia. In addition, the growth with OVCAR-8 ovarian is 1.69% (active); in the assay on OVCAR-4 ovarian, -47.3% (active); in the assay on SK-OV-3 ovarian, 8.03% (active); in the assay with IGROV1 ovarian, -12.6% (active); with OVCAR-3 ovarian, -87.8% (active); with HS 578T breast it was 35.2%. For the same compound, the growth with NCI/ADR-RES ovarian is 14%.
With `O=S(=O)(NCCNc1cc(-c2cn(-c3ccccc3)nc2-c2ccccc2)ccn1)c1ccc(F)cc1`, the growth with SK-MEL-2 melanoma is 108%; in the assay on EKVX NSCLC it was 71.3%; with SN12C renal it was 92.8%; in the assay on UO-31 renal, 60.7%; in the assay with TK-10 renal, 114%; in the assay on ACHN renal it was 93%. Also, the growth was 66.1% in the assay with CAKI-1 renal; 83.8% in the assay with A498 renal; 83.4% with CCRF-CEM leukemia; 70.1% in the assay with MOLT-4 leukemia; 79.3% in the assay on SR leukemia; 72.5% in the assay with RPMI-8226 leukemia. Besides, the growth was 83% with OVCAR-8 ovarian; 106% in the assay on OVCAR-5 ovarian; 92.1% in the assay on SK-OV-3 ovarian; 98% with IGROV1 ovarian; 94.7% in the assay with OVCAR-3 ovarian; 87.3% in the assay with HS 578T breast. The growth in the assay with NCI/ADR-RES ovarian was 81.3%.
Take `O=C(/C=C/CN1CCOCC1)Nc1cc2c(Nc3cccc(Cl)c3F)ncnc2cc1OCCOC(F)F`: the growth was 95.9% in the assay with SK-MEL-2 melanoma; 29.5% in the assay with EKVX NSCLC; 61.8% in the assay with SN12C renal; 36.8% with UO-31 renal; 57.3% in the assay on TK-10 renal; 22.2% in the assay on ACHN renal. In addition, the growth in the assay on CAKI-1 renal is 24.9%; in the assay with A498 renal, 7.02% (active); in the assay on CCRF-CEM leukemia, 102%; with MOLT-4 leukemia it was 77.3%; in the assay on SR leukemia, 97.1%; in the assay on RPMI-8226 leukemia, 84.5%. Also, the growth in the assay on OVCAR-8 ovarian was 67.6%; with OVCAR-5 ovarian, 49.5%; with OVCAR-4 ovarian, 82.4%; in the assay with IGROV1 ovarian, 6.79% (active); with OVCAR-3 ovarian, 68.3%; in the assay with HS 578T breast, 64.9%. The growth in the assay on NCI/ADR-RES ovarian was 60.9%.
For the compound `CC(=O)Nc1ccc2c(c1)/C(=C\C=C/c1ccc([N+](C)(C)C)cc1)c1ccccc1-2`, the growth in the assay on SK-MEL-2 melanoma is 80.9%; in the assay with EKVX NSCLC it was 57.7%; in the assay on SN12C renal, 16.6%; in the assay on UO-31 renal it was 64.5%; with TK-10 renal, 103%; with ACHN renal it was 73.2%. The growth in the assay with CAKI-1 renal is 65.8%; in the assay on A498 renal, 86%; in the assay with CCRF-CEM leukemia it was 67.3%; in the assay on MOLT-4 leukemia, 63.6%; in the assay on SR leukemia, 90%; in the assay with OVCAR-8 ovarian, 57.4%. For the same compound, the growth with OVCAR-5 ovarian is 53.9%; in the assay on OVCAR-4 ovarian, 28.1%; in the assay on SK-OV-3 ovarian, 70.2%; in the assay on IGROV1 ovarian, 67.1%; in the assay with OVCAR-3 ovarian, 78%; in the assay on HS 578T breast, 25.3%. The growth with NCI/ADR-RES ovarian was 101%.
As for `COc1ncc(-c2ccc3ncnc(Nc4cccc(Cl)c4)c3c2)cc1NS(=O)(=O)CCN1CCOCC1`, the growth in the assay on SK-MEL-2 melanoma was -1.15% (active); with EKVX NSCLC, -20.7% (active); in the assay with SN12C renal, 10.1%; in the assay on UO-31 renal it was -8.52% (active); in the assay on TK-10 renal, -19.6% (active); in the assay on ACHN renal, 7.46% (active). Besides, the growth was 1.1% (active) in the assay on CAKI-1 renal; -35.9% (active) with A498 renal; 22.5% with CCRF-CEM leukemia; 2.58% (active) with MOLT-4 leukemia; 9.25% (active) in the assay with SR leukemia; 16.9% with OVCAR-8 ovarian. In addition, the growth is 6.39% (active) in the assay on OVCAR-5 ovarian; 33.1% in the assay with OVCAR-4 ovarian; -25.9% (active) in the assay with SK-OV-3 ovarian; -36.9% (active) with IGROV1 ovarian; 5.82% (active) with OVCAR-3 ovarian; -21.1% (active) in the assay with HS 578T breast. Further, the growth in the assay on NCI/ADR-RES ovarian is 30.1%.

Source of the values: PubChem BioAssay (NCI).
